# Legend:
# Assay in all cases: DAPPL (digital affinity profiling via proximity ligation, sequencing); 10 mM Tris-HCl pH 7.5, 50 mM NaCl, 1 mM DTT, 4% glycerol, room temperature, 30 min; GST-TFs on glutathione beads, 16-mer random dsDNA library, 0.1% formaldehyde crosslink after washing; high values mean tight binding
# [1] = biological target: T1, FEV (Homo sapiens, UniProt Q99581 1-238); conditions: protein: recombinant; tags: N-terminal GST; dsDNA, one strand shown
# T1 sequence: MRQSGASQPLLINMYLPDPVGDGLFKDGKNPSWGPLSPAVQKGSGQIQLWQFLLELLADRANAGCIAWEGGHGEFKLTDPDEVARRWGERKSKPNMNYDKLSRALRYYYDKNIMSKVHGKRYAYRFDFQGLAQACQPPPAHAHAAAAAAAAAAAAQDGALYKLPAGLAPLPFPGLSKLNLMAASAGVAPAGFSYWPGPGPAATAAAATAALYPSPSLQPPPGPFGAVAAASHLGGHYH
# Method in brief: (§1)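 After expression in yeast as GST fusions, human transcription factors were bound to glutathione beads, DNA-barcoded and mixed with a tag-only sample. The pools were incubated with 200 nmole of a 16-mer random double-stranded DNA library in Tris/NaCl/DTT/glycerol buffer (30 min, room temperature), washed and crosslinked with 0.1% formaldehyde. Proximity ligation with BsaI/T4 ligase ran for 1 h at 37 °C, before PCR amplification and sequencing on an Illumina NextSeq500. Binding signal is a hexamer's read frequency for a factor divided by its frequency for the tag-only sample.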
# [2] = biological target: ETV5 (Homo sapiens, UniProt P41161 1-510); conditions: protein: recombinant; tags: N-terminal GST; dsDNA, one strand shown
# Method in brief: as §1
# [3] = biological target: HSF1 (Homo sapiens, UniProt Q00613 1-529); conditions: protein: recombinant; tags: N-terminal GST; chain copies: 3; dsDNA, one strand shown
# Method in brief: as §1
# [4] = biological target: T2, SPIC (Homo sapiens, UniProt Q8N5J4 1-248); conditions: protein: recombinant; tags: N-terminal GST; dsDNA, one strand shown
# T2 sequence: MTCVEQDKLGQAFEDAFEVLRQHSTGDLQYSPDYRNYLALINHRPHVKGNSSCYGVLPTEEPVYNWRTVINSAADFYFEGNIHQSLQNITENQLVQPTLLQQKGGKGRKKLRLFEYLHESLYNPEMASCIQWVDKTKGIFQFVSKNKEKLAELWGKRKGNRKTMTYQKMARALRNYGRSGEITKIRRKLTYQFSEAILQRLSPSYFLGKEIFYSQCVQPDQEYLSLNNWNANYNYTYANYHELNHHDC
# Method in brief: as §1
# [5] = biological target: ELF4 (Homo sapiens, UniProt Q99607 1-663); conditions: protein: recombinant; tags: N-terminal GST; dsDNA, one strand shown
# Method in brief: as §1
# [6] = biological target: T3, ELK4 (Homo sapiens, UniProt P28324-2 1-405); conditions: protein: recombinant; tags: N-terminal GST; dsDNA, one strand shown
# T3 sequence: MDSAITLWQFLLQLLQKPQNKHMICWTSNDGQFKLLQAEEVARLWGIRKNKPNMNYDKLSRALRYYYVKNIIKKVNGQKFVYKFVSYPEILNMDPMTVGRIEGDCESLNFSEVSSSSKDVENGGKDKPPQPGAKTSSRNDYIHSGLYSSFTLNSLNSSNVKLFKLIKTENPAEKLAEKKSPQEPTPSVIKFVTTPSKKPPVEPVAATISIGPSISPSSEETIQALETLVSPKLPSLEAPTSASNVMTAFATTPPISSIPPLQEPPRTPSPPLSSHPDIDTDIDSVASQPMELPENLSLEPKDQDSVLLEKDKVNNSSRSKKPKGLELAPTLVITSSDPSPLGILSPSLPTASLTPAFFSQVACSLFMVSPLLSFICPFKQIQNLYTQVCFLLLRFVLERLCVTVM
# Method in brief: as §1
# [7] = biological target: T4, ETV2 (Homo sapiens, UniProt O00321 1-342); conditions: protein: recombinant; tags: N-terminal GST; dsDNA, one strand shown
# T4 sequence: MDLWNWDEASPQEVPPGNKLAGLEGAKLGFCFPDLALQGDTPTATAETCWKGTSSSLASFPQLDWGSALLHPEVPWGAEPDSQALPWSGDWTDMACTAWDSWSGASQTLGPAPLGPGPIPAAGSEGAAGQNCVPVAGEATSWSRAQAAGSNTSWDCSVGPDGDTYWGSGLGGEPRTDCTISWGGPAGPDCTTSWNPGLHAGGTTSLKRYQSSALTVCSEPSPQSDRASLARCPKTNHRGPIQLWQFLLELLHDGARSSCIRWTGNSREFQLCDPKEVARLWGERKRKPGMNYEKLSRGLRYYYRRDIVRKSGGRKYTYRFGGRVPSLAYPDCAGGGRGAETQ
# Method in brief: as §1
# [8] = biological target: T5, ELF3 (Homo sapiens, UniProt P78545 1-371); conditions: protein: recombinant; tags: N-terminal GST; dsDNA, one strand shown
# T5 sequence: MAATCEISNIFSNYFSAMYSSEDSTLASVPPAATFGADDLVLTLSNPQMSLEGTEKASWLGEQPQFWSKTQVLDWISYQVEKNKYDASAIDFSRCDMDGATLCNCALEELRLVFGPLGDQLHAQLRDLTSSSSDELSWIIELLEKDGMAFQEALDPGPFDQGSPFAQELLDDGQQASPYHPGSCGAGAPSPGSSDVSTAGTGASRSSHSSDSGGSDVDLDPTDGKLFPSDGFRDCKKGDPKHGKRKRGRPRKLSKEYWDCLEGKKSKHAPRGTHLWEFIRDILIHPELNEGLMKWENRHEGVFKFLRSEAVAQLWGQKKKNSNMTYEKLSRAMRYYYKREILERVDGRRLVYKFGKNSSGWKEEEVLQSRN
# Method in brief: as §1
# [9] = biological target: CRX (Homo sapiens, UniProt O43186 1-299); conditions: protein: recombinant; tags: N-terminal GST; dsDNA, one strand shown
# Method in brief: as §1
# [10] = biological target: ETV1 (Homo sapiens, UniProt P50549 1-477); conditions: protein: recombinant; tags: N-terminal GST; dsDNA, one strand shown
# Method in brief: as §1
# Sequence of HSF1 (Q00613 whole entry): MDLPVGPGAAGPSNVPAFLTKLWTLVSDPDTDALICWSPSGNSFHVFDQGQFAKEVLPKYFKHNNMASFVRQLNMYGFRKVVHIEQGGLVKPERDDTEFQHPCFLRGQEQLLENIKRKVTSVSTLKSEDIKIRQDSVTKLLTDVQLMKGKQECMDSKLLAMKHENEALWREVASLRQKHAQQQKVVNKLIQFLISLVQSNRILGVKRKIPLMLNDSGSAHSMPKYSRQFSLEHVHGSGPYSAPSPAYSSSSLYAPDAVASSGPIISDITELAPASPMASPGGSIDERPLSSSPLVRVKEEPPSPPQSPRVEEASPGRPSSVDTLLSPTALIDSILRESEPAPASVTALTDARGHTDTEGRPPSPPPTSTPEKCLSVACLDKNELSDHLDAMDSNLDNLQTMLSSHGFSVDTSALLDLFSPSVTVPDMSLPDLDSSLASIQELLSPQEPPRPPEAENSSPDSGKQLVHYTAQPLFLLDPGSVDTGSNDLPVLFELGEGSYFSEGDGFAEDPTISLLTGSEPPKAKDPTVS
# Sequence of ETV5 (P41161 whole entry): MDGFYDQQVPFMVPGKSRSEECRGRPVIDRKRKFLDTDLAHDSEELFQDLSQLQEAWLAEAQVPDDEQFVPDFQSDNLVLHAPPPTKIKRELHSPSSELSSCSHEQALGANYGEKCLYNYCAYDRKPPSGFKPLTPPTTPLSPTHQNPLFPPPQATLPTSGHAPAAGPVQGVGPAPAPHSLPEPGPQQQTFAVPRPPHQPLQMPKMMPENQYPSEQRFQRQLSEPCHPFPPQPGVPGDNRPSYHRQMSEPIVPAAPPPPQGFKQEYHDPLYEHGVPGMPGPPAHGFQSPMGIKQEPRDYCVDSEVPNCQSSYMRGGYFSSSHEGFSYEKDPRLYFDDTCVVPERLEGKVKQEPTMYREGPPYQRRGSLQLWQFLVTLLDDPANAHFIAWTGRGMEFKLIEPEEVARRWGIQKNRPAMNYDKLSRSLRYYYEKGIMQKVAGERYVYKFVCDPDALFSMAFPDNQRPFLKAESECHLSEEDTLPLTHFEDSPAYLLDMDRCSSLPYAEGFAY
# Sequence of CRX (O43186 whole entry): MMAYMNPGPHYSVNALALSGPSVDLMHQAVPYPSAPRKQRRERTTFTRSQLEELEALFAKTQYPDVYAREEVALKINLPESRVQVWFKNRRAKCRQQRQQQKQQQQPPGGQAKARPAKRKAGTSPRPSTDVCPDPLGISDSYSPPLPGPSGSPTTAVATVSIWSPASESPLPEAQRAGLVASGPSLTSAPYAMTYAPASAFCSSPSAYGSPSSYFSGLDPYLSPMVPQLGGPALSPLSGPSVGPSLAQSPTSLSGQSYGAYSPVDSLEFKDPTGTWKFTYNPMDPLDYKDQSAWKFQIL
# Sequence of ETV1 (P50549 whole entry): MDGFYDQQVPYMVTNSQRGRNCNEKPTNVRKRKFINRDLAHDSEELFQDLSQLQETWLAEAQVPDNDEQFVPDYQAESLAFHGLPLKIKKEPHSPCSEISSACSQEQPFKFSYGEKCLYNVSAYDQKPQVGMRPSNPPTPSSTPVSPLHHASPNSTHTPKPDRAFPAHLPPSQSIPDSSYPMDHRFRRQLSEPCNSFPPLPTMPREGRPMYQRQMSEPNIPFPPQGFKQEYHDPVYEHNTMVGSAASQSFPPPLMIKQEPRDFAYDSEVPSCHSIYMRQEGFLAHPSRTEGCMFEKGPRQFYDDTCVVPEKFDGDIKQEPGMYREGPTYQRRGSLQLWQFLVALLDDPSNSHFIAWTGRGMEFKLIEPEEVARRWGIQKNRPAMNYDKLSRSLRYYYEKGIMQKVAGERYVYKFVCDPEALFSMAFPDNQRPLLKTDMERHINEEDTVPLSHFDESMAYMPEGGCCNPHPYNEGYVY
# Sequence of ELF4 (Q99607 whole entry): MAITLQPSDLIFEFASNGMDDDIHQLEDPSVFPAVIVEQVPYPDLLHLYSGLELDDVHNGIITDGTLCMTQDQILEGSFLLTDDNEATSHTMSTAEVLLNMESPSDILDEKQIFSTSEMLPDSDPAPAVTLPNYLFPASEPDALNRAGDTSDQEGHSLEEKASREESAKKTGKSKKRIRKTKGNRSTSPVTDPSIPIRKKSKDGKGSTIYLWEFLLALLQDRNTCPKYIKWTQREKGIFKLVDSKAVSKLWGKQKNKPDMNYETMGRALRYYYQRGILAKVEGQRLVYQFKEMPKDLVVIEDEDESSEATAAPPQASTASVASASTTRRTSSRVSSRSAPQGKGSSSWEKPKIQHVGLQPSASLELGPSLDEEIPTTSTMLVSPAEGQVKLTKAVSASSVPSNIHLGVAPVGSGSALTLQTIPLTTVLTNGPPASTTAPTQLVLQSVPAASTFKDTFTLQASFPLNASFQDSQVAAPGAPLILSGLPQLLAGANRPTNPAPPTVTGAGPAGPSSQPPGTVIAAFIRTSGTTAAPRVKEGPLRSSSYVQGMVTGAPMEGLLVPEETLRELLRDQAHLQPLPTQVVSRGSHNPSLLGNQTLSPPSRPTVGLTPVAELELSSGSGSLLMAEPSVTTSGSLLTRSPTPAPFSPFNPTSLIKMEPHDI
sequence,measurement,setting,value
ATGCGA,binding signal,[1],"1.17 fold enrichment (6-mer frequency, TF over GST control)"
same,binding signal,[2],"1.17 fold enrichment (6-mer frequency, TF over GST control)"
same,binding signal,[3],"1.22 fold enrichment (6-mer frequency, TF over GST control)"
same,binding signal,[4],"1.26 fold enrichment (6-mer frequency, TF over GST control)"
same,binding signal,[5],"1.29 fold enrichment (6-mer frequency, TF over GST control)"
same,binding signal,[6],"1.33 fold enrichment (6-mer frequency, TF over GST control)"
same,binding signal,[7],"1.34 fold enrichment (6-mer frequency, TF over GST control)"
same,binding signal,[8],"1.31 fold enrichment (6-mer frequency, TF over GST control)"
same,binding signal,[9],"1.27 fold enrichment (6-mer frequency, TF over GST control)"
same,binding signal,[10],"1.16 fold enrichment (6-mer frequency, TF over GST control)"
